From PubChem
Pf growth 96h = inhibits malaria parasite growth, 96 h. P. falciparum luciferase reporter growth, 96 h. Potency, µM (titrated, usually from 28.7 µM), for inactives: at the highest dose activity change, negative = inhibition, hits mostly inhibitors. 6.9% of 320,000 active. AID 504834; active means well fitted inhibition curve with a large enough effect; inconclusive means small, poorly fitted or top-dose-only effect, or another doubt; inactive means no such curve, though single readings can be large or run the other way; further: potency means the concentration at half of the fitted maximal effect; on the % scale 0 is the no-effect control and ±100 the full control effect
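Two-generation exposure (96 h) targets delayed-death phenotype. Reporter parasites carrying integrated firefly luciferase, in red cells at 2% hematocrit and 0.05% parasitemia final, kept at 37 C, 5% CO2; luminescence loss indicates inhibition.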
Shiga inhibitor = inhibitors of Shiga toxin in Vero cells | Vero cells, Shiga toxin protein synthesis inhibition reporter | inhibition, % at 38.7 µM | 9.2% of 290,000 active | AID 2315; in the data active means inhibition mostly above about 28%, no sharp cut-off; inactive means mostly below about 43%; further: 0% is about no effect
SARS PLP yeast = inhibitors of SARS-CoV papain-like protease in yeast | S. cerevisiae expressing SARS-CoV PLpro, growth rescue | Potency, µM (highest dose often 32.9 µM), for inactives: at the top dose activity, positive = growth rescue, actives largely listed as activators | 0.19% of 330,000 active; further: potency means the concentration at half of the fitted maximal effect; 0% is about no effect; nearly all actives have a fitted effect of over 55% in size
NS1 function inh = inhibitors of influenza NS1 protein function; Potency, µM (highest dose often 46.1 µM), without a hit: at the highest dose activity, positive = more growth; 0.4% of 270,000 active; further: potency means the concentration at half of the fitted maximal effect; actives are rising curves; nearly all actives have a fitted effect of over 50% in size
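Recovery from NS1-induced slow growth read by OD600 in budding yeast switched to galactose assay medium (pH 6.0, -URA) at 1:100 dilution. Compound 23 nl per well; the matching strain lacking NS1 serves as control.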
CHX counter = counter-screen hit for Shiga toxin inhibitors, cycloheximide. max response, %. AID 2314. 12% of 300,000 active. cell reporter, cycloheximide protein synthesis inhibition counterscreen; in the data active means max response mostly above about 13%, no sharp cut-off; inactive means mostly below about 14%; further: read at 38.3 µM for the half of the compounds with a filed dose; 0% is about no effect
Pf growth 48h = P. falciparum growth inhibition at 48 hours (one generation); P. falciparum luciferase growth in erythrocytes, 48 h; Potency, µM (doses to about 28.7 µM), inactives show at the top dose activity change, negative = inhibition, actives largely listed as inhibitors; 5.9% of 310,000 active; AID 504832; active means well fitted inhibition curve with a large enough effect; inconclusive means small, poorly fitted or top-dose-only effect, or another doubt; inactive means no such curve, though single readings can be large or run the other way; further: potency means the concentration at half of the fitted maximal effect; on the % scale 0 is the no-effect control and ±100 the full control effect
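In quantitative HTS format, infected erythrocytes bearing luciferase-reporter parasites were treated for a single generation at 37 C. Luminescence after adding detection reagent served as the growth measure.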
* hit, by the source's call; ? = inconclusive; . = no result given; + = active, no number; [ ] = dose if it differs, or a comment. In the library only some 21% were active in any assay of this set; here they are far more common. Unless noted, the call rests on the fitted dose curve.

SMILES	Pf growth 96h	Shiga inhibitor	SARS PLP yeast	NS1 function inh	CHX counter	Pf growth 48h
COc1ccc(-n2c(SCc3ccc([N+](=O)[O-])cc3)nnc2-c2ccccc2)cc1	?	-6.1	5.2%	19.6%	2.6	?
COc1ccc(/C=C/c2c(-c3ccc(OC)cc3)oc(=O)c3cc(OC)c(OC)cc23)cc1	.	.	-14.4%	.	.	.
CS(=O)(=O)Nc1ccc(C(=O)N2CCN(c3ccccc3F)CC2)cc1	?	13.5	-3.9%[6.58 µM]	3.6%	-3.1	.
O=C(/C=C/c1ccco1)Nc1cccc(NC(=O)/C=C/c2ccco2)n1	-10.9%	102.5*	-1.1%	18.5%	33.2*	112.6%
CN(CC1CCCN(CCc2cccc(C(F)(F)F)c2)C1)C(=O)c1cc2ccccc2o1 (centres undefined)	30.6%	-3.1	0.6%	-4.7%	-0.1	10.4µM*
CC(=O)NCCOC(=O)Nc1cccnc1	23.5%	22.5	-0.5%	6.2%	-3.8	1.85µM*
CN(C)S(=O)(=O)c1ccc(N2CCCC2)c(C(=O)N2CCN(c3ccc([N+](=O)[O-])cc3)CC2)c1	?	12.2	-1.3%	.	-1.9	?
Cc1onc(-c2ccccc2Cl)c1C(=O)N1CCN(c2ncccn2)CC1	25.1%	-3.7	-0.3%	0.0%	0.5	14.5%
Cc1ccc(Cl)cc1NC(=O)C1COc2ccccc2O1 (centres undefined)	-11.3%	25.8	-3.0%	-5.1%	11.0	-5.4%
O=C(CCNC(=O)c1ccccc1)NNC(=O)c1ccc(F)cc1	.	.	1.7%	.	.	.
Cc1ccc(-c2cc(C(=O)NCc3cnn(C)c3)c3cc(Br)ccc3n2)cc1	-2.7%	-4.8	-19.2%	0.8%	13.4	?
CC(OC(=O)c1cccnc1Cl)C(=O)NCc1ccccc1 (centres undefined)	11.4%	.	7.9%	.	.	-21.9%
O=C(COC(=O)CCN1C(=O)C2CC=CCC2C1=O)NCCc1ccc(F)cc1 (centres undefined)	?	.	-5.8%	.	.	?
CC(=O)c1csc(COc2ccccc2)n1	85.8%	35.2	-0.9%	-6.4%	16.6*	65.8%
CCOc1ccc(C(=O)NCC(=O)OCc2csc(-c3ccccc3)n2)cc1	0.4%	2.9	-23.8%	-12.1%	14.6	35.5%
CC(=O)c1c(C)[nH]c(C(=O)OCC(=O)NCCC2=CCCCC2)c1C	?	.	-1.2%	.	.	13.1µM*
COc1ccc(Oc2cnn(-c3ccccc3)c(=O)c2Br)cc1	0.0%	8.6	-1.0%	-3.0%	4.6	-14.2%
C[C@@]12C(=O)N(c3ccc(C(F)(F)F)cc3)C(=O)N1[C@@H]1c3ccccc3OC[C@@H]1[C@H]2c1ccccc1	4.15µM*	-3.9	1.6%	?	-2.1	?
COc1ccccc1/C=C/C=N/NC(=O)c1cccs1	-18.9%	116.2*	-1.6%	-30.9%	43.8*	?
Cc1ccc(NCCC(=O)c2cccc([N+](=O)[O-])c2)cc1	-1.8%	19.0*	-29.4%	21.1%	29.1*	5.3%
COc1cccc(NC(=O)CN(C)C(=O)/C=C/c2cn(Cc3ccccc3)nc2-c2cccnc2)c1	?	.	3.9%	.	.	?
CNc1nc(-c2c(C)n(C)c3ccc(OC)cc23)cs1	?	-5.9	-4.6%	8.2%	-2.1	18.2%[0.00184 µM]
CCOC(=O)/C=C(C)\C=C\c1c[nH]c2ccccc12	-0.1%	55.6*	-1.9%	-15.2%	29.7*	13.1µM*
C[C@H](NC(=O)C1(c2ccccc2)CCN(C(=O)[C@H]2CSCN2C(=O)OC(C)(C)C)CC1)C(=O)O	-1.8%	-9.2	3.6%	10.9%	-2.4	-5.6%
O=C1/C(=C/c2ccc(O)c(O)c2)SC(=S)N1Nc1ccccc1	147.0%	31.0	5.4%	.	10.6	?
SMILES	Pf growth 96h	Shiga inhibitor	SARS PLP yeast	NS1 function inh	CHX counter	Pf growth 48h
N#Cc1c(F)cccc1NCc1cccs1	0.0%	-1.9	-0.5%	-3.5%	10.4	7.3%
O=C(Nc1ccc(Nc2ccccc2)cc1)C(Cl)(Cl)Cl	?	49.0*	-67.0%	-17.1%	26.7*	?
Cn1cccc1/C=N/N1CCN(c2ccccc2)CC1	56.1%	130.3*	-1.4%	.	40.8*	0.0%
N#Cc1ccccc1OCC(=O)N1CCN(S(=O)(=O)c2ccc(Cl)cc2)CC1	10.4µM*	.	-4.1%	.	.	?
COc1ccc(/C=C/C(=O)NC2=NCCS2)cc1OC	29.3%	69.7*	1.9%	7.7%	37.8*	33.6%
O=C(Oc1cccc(-n2cnnn2)c1)c1ccccc1Cl	62.9%	-5.4	-0.7%	-3.3%	-1.5	35.0%
Cc1ccccc1NC(=O)c1nc2nccc(C)n2n1	79.4%	71.7*	-1.3%	.	37.6*	312.2%
Cc1csc(NC(=O)c2ccc(C)o2)n1	0.0%	+	-16.5%	8.1%	59.3*	169.7%
Cc1nn(C)cc1/C=N/NC(=S)Nc1ccccc1	-144.1%	174.8*	12.7%	-5.4%	71.1*	11.6%
CC(C)C(=O)NNC(=O)CC(=O)Nc1ccccc1C(=O)O	-37.3%	-12.1	0.9%	-7.0%	-1.5	6.2%
O=C(Nc1ccc(S(=O)(=O)N2CCOCC2)cc1)c1ccc([N+](=O)[O-])o1	?	61.4*	-1.9%	1.7%	19.4*	10.4µM*
COc1ccc(C(=O)C(CN2CCCC2)c2ccccc2)cc1 (centres undefined)	3.6%	9.2	-31.8%	-42.1%	24.9*	13.1µM*
COc1ccc(CC(=O)Nc2nnc(C(C)(C)C)s2)cc1OC	4.65µM*	-3.8	-0.9%	4.1%	-3.1	-14.5%
COc1ccc(OC)c(C2=Nn3c(nnc3-c3ccccc3O)SC2)c1	.	0.6	.	.	4.4	.
O=C(CSc1nc(-c2ccccc2)cs1)N1CCN(C(=O)c2ccco2)CC1	.	12.6	-1.6%	-8.8%	18.2*	-15.4%
COc1cccc(C(=O)NNC(=O)Cc2ccc(Cl)cc2)c1	2.94µM*	-13.8	-0.5%	16.0%	-2.0	5.1%
Cc1ccc(NC(=O)NC2=N/C(=C(/C#N)C(=O)N3CCCC3)c3ccccc32)cc1	?	57.8	5.7%	-29.2%	19.6*	36.8%
Cn1c(=O)c2c(nc(SCC(=O)NCc3ccc4c(c3)OCO4)n2Cc2ccc(Cl)cc2)n(C)c1=O	-9.6%	1.2	-14.4%	4.9%	-1.4	9.28µM*
O=C(Nc1cc(Sc2nc3ccccc3s2)cc([N+](=O)[O-])c1)c1cccc(F)c1F	-19.2%	-3.3	8.3%	25.0%	4.2	?
